# Experimental data: publication PMC11006913
# Numbering of substitutions follows the chain as printed.
# How the values were obtained:
# Assay in all cases: PBM; 200 nM protein, PBS
# Conditions in all cases: dsDNA, one strand shown
# HOXB4 [1] = target: HOXB4 (Homo sapiens, UniProt P17483 148-234)
# HOXB4 [2] = target: HOXB4 (Homo sapiens, UniProt P17483 148-234, V174I)
# ALX3 = ALX3 (Homo sapiens, UniProt O95076 139-225, N203S)
# SHOX = SHOX (Homo sapiens, UniProt O15266 103-189)
# PROP1 [3] = target: PROP1 (Homo sapiens, UniProt O75360 56-141)
# PROP1 [4] = target: PROP1 (Homo sapiens, UniProt O75360 56-141, R99H)
# PROP1 [5] = target: PROP1 (Homo sapiens, UniProt O75360 56-141, F88S)
# CRX = CRX (Homo sapiens, UniProt O43186 26-111, R41L)
# PITX2 = PITX2 (Homo sapiens, UniProt Q99697 72-157)
# PAX4 [6] = target: T1, PAX4 (Homo sapiens, UniProt O43316 9-242, F177V)
# T1 sequence: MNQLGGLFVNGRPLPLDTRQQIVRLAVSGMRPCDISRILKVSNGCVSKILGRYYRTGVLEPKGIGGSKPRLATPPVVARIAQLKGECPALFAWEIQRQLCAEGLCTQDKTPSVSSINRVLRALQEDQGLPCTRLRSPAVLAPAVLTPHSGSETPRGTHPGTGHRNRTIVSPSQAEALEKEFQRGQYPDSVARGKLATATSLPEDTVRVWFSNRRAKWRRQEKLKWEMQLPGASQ
# PAX4 [7] = target: T2, PAX4 (Homo sapiens, UniProt O43316 9-242, F177Y)
# T2 sequence: T1 sequence with V169Y
# HOXD13 = HOXD13 (Homo sapiens, UniProt P35453 263-343, T313R)
# NKX2-6 = target: T3, NKX2-6 (Homo sapiens, UniProt A6NCS4 118-204)
# T3 sequence: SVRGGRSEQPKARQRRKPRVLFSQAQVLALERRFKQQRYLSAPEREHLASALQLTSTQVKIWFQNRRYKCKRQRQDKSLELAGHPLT
# PROP1 (Homo sapiens, UniProt O75360 56-141, F88S), sequence (O75360 56-141 F88S): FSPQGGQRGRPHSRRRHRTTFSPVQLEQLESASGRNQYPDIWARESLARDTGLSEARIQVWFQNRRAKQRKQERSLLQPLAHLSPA
# PROP1 (Homo sapiens, UniProt O75360 56-141, R99H), sequence (O75360 56-141 R99H): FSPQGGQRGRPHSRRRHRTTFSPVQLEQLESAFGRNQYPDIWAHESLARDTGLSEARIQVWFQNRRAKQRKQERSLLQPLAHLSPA
# HOXB4 (Homo sapiens, UniProt P17483 148-234, V174I), sequence (P17483 148-234 V174I): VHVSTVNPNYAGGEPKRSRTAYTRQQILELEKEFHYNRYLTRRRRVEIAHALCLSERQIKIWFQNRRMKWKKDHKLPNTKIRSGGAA
# SHOX, sequence (O15266 103-189): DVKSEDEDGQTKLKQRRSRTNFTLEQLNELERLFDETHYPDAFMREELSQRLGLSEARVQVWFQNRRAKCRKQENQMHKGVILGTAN
# HOXB4 (Homo sapiens, UniProt P17483 148-234), sequence (P17483 148-234): as the sequence (P17483 148-234 V174I) above, with I27V counted along it
# PROP1 (Homo sapiens, UniProt O75360 56-141), sequence (O75360 56-141): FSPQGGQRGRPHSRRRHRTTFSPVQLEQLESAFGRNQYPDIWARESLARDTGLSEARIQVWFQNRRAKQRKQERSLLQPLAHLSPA
# CRX, sequence (O43186 26-111 R41L): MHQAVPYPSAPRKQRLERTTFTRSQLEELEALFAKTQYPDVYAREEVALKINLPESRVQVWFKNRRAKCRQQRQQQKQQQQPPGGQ
# ALX3, sequence (O95076 139-225 N203S): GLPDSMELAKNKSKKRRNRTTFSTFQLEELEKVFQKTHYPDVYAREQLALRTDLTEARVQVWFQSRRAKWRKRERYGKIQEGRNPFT
# HOXD13, sequence (P35453 263-343 T313R): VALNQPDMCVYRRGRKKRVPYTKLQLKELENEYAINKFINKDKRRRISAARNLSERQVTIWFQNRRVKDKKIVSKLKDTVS
sequence,measurement,setting,value
ATAAGCGC,binding signal,HOXB4 [1],"9.9 upbm affinity estimate (log intensity, higher = more binding, comparable within an allelic series)"
same,binding signal,HOXB4 [2],"10 upbm affinity estimate (log intensity, higher = more binding, comparable within an allelic series)"
ATTACTTA,binding signal,HOXB4 [1],"12.1 upbm affinity estimate (log intensity, higher = more binding, comparable within an allelic series)"
same,binding signal,HOXB4 [2],"12.5 upbm affinity estimate (log intensity, higher = more binding, comparable within an allelic series)"
same,binding signal,ALX3,"8.71 upbm affinity estimate (log intensity, higher = more binding, comparable within an allelic series)"
CATTTTCC,binding signal,SHOX,"8.3 upbm affinity estimate (log intensity, higher = more binding, comparable within an allelic series)"
GCCTCTCC,binding signal,HOXB4 [1],"7.31 upbm affinity estimate (log intensity, higher = more binding, comparable within an allelic series)"
same,binding signal,HOXB4 [2],"7.24 upbm affinity estimate (log intensity, higher = more binding, comparable within an allelic series)"
same,binding signal,PROP1 [3],"6.75 upbm affinity estimate (log intensity, higher = more binding, comparable within an allelic series)"
same,binding signal,PROP1 [4],"6.63 upbm affinity estimate (log intensity, higher = more binding, comparable within an allelic series)"
same,binding signal,PROP1 [5],"6.67 upbm affinity estimate (log intensity, higher = more binding, comparable within an allelic series)"
GAACTAAA,binding signal,SHOX,"8.27 upbm affinity estimate (log intensity, higher = more binding, comparable within an allelic series)"
ACAATCAA,binding signal,SHOX,"8.45 upbm affinity estimate (log intensity, higher = more binding, comparable within an allelic series)"
ATTGCTAC,binding signal,SHOX,"8.23 upbm affinity estimate (log intensity, higher = more binding, comparable within an allelic series)"
AATCGGTA,binding signal,SHOX,"8.66 upbm affinity estimate (log intensity, higher = more binding, comparable within an allelic series)"
GCTGATGA,binding signal,SHOX,"8.21 upbm affinity estimate (log intensity, higher = more binding, comparable within an allelic series)"
TCATAACA,binding signal,SHOX,"8.35 upbm affinity estimate (log intensity, higher = more binding, comparable within an allelic series)"
AAATATAA,binding signal,SHOX,"9.24 upbm affinity estimate (log intensity, higher = more binding, comparable within an allelic series)"
CAGTGTGC,binding signal,HOXB4 [1],"7.61 upbm affinity estimate (log intensity, higher = more binding, comparable within an allelic series)"
same,binding signal,HOXB4 [2],"7.69 upbm affinity estimate (log intensity, higher = more binding, comparable within an allelic series)"
same,binding signal,PROP1 [3],"6.79 upbm affinity estimate (log intensity, higher = more binding, comparable within an allelic series)"
same,binding signal,PROP1 [4],"6.58 upbm affinity estimate (log intensity, higher = more binding, comparable within an allelic series)"
same,binding signal,PROP1 [5],"6.78 upbm affinity estimate (log intensity, higher = more binding, comparable within an allelic series)"
CTTAAGCA,binding signal,HOXB4 [1],"10.1 upbm affinity estimate (log intensity, higher = more binding, comparable within an allelic series)"
same,binding signal,HOXB4 [2],"10.1 upbm affinity estimate (log intensity, higher = more binding, comparable within an allelic series)"
same,binding signal,CRX,"10.3 upbm affinity estimate (log intensity, higher = more binding, comparable within an allelic series)"
CTCAATAA,binding signal,SHOX,"9.16 upbm affinity estimate (log intensity, higher = more binding, comparable within an allelic series)"
ACTGTTAA,binding signal,SHOX,"8.56 upbm affinity estimate (log intensity, higher = more binding, comparable within an allelic series)"
AAGCTCTC,binding signal,HOXB4 [1],"7.48 upbm affinity estimate (log intensity, higher = more binding, comparable within an allelic series)"
same,binding signal,HOXB4 [2],"7.53 upbm affinity estimate (log intensity, higher = more binding, comparable within an allelic series)"
same,binding signal,PROP1 [3],"6.71 upbm affinity estimate (log intensity, higher = more binding, comparable within an allelic series)"
same,binding signal,PROP1 [4],"6.64 upbm affinity estimate (log intensity, higher = more binding, comparable within an allelic series)"
same,binding signal,PROP1 [5],"6.84 upbm affinity estimate (log intensity, higher = more binding, comparable within an allelic series)"
ATTCATGA,binding signal,SHOX,"8.41 upbm affinity estimate (log intensity, higher = more binding, comparable within an allelic series)"
TAACGACA,binding signal,SHOX,"8.33 upbm affinity estimate (log intensity, higher = more binding, comparable within an allelic series)"
CTTATAGA,binding signal,SHOX,"8.03 upbm affinity estimate (log intensity, higher = more binding, comparable within an allelic series)"
GAAAAGTA,binding signal,SHOX,"7.94 upbm affinity estimate (log intensity, higher = more binding, comparable within an allelic series)"
GAATTAGA,binding signal,SHOX,"9.8 upbm affinity estimate (log intensity, higher = more binding, comparable within an allelic series)"
GTTAGTCA,binding signal,SHOX,"8.37 upbm affinity estimate (log intensity, higher = more binding, comparable within an allelic series)"
GAATTACA,binding signal,SHOX,"9.41 upbm affinity estimate (log intensity, higher = more binding, comparable within an allelic series)"
CCCATTTA,binding signal,SHOX,"8.95 upbm affinity estimate (log intensity, higher = more binding, comparable within an allelic series)"
CCGTGCGC,binding signal,HOXB4 [1],"7.73 upbm affinity estimate (log intensity, higher = more binding, comparable within an allelic series)"
same,binding signal,HOXB4 [2],"7.75 upbm affinity estimate (log intensity, higher = more binding, comparable within an allelic series)"
same,binding signal,PITX2,"7.97 upbm affinity estimate (log intensity, higher = more binding, comparable within an allelic series)"
ATTATGCC,binding signal,SHOX,"9.49 upbm affinity estimate (log intensity, higher = more binding, comparable within an allelic series)"
AGCATTAG,binding signal,HOXB4 [1],"10.5 upbm affinity estimate (log intensity, higher = more binding, comparable within an allelic series)"
same,binding signal,HOXB4 [2],"10.7 upbm affinity estimate (log intensity, higher = more binding, comparable within an allelic series)"
same,binding signal,CRX,"10.1 upbm affinity estimate (log intensity, higher = more binding, comparable within an allelic series)"
GATTATTA,binding signal,HOXB4 [1],"12.9 upbm affinity estimate (log intensity, higher = more binding, comparable within an allelic series)"
same,binding signal,HOXB4 [2],"13.5 upbm affinity estimate (log intensity, higher = more binding, comparable within an allelic series)"
same,binding signal,PAX4 [6],"10.6 upbm affinity estimate (log intensity, higher = more binding, comparable within an allelic series)"
same,binding signal,PAX4 [7],"11 upbm affinity estimate (log intensity, higher = more binding, comparable within an allelic series)"
GCATTAAA,binding signal,SHOX,"8.99 upbm affinity estimate (log intensity, higher = more binding, comparable within an allelic series)"
CCAGATAA,binding signal,SHOX,"8.47 upbm affinity estimate (log intensity, higher = more binding, comparable within an allelic series)"
AAATTATC,binding signal,SHOX,"10.4 upbm affinity estimate (log intensity, higher = more binding, comparable within an allelic series)"
AATATAAA,binding signal,HOXB4 [1],"10.6 upbm affinity estimate (log intensity, higher = more binding, comparable within an allelic series)"
same,binding signal,HOXB4 [2],"10.7 upbm affinity estimate (log intensity, higher = more binding, comparable within an allelic series)"
same,binding signal,HOXD13,"10.7 upbm affinity estimate (log intensity, higher = more binding, comparable within an allelic series)"
TCAAGTAA,binding signal,SHOX,"8.54 upbm affinity estimate (log intensity, higher = more binding, comparable within an allelic series)"
ATTAAAGC,binding signal,HOXB4 [1],"11.7 upbm affinity estimate (log intensity, higher = more binding, comparable within an allelic series)"
same,binding signal,HOXB4 [2],"11.9 upbm affinity estimate (log intensity, higher = more binding, comparable within an allelic series)"
same,binding signal,NKX2-6,"11.1 upbm affinity estimate (log intensity, higher = more binding, comparable within an allelic series)"
